Bioassay records: PubChem, National Center for Advancing Translational Sciences (NCATS)
Pf growth 48h – Primary qHTS for delayed death inhibitors of the malarial parasite plastid, 48 hour incubation | AID 504832, 2011 | P. falciparum luciferase growth in erythrocytes, 48 h | 5.9% of 310,000 active | Potency, µM (doses to about 28.7 µM), most hits filed as inhibitors
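Read-out is firefly luciferase luminescence from an integrated reporter in P. falciparum, so falling signal marks reduced parasite growth. Infected erythrocytes were at 2% hematocrit and 0.1% parasitemia (final) in Albumax-supplemented RPMI 1640.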
Cycloheximide cs – Cycloheximide Counterscreen for Small Molecule Inhibitors of Shiga Toxin | 12% of 300,000 active | cell reporter, cycloheximide protein synthesis inhibition counterscreen | max response, %; in the data active = max response mostly above about 13%, no sharp cut-off; inactive = mostly below about 14%; note: read at 38.3 µM for the half of the compounds with a filed dose
Pf growth 96h – Primary qHTS for delayed death inhibitors of the malarial parasite plastid, 96 hour incubation. Potency, µM (top dose mostly 28.7 µM), hits mostly inhibitors. AID 504834, 2011. 6.9% of 320,000 active. P. falciparum luciferase reporter growth, 96 h
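Readout is luminescence from an integrated firefly luciferase in P. falciparum. Red cells, 2% hematocrit and 0.05% parasitemia final, were cultured with compound through two parasite generations (96 hours) at 37 C, 5% CO2.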
Shiga inhibitor – A qHTS for Small Molecule Inhibitors of Shiga Toxin. 9.2% of 290,000 active. inhibition, % at 38.7 µM. Vero cells, Shiga toxin protein synthesis inhibition reporter; in the data active = inhibition mostly above about 28%, no sharp cut-off; inactive = mostly below about 43%
HCMV inh – qHTS Assay for inhibitors of the human cytomegalovirus (HCMV). HFF cells, HCMV-luciferase reporter, 72 h; active compounds read low. activity change, negative = inhibition, % at 57.5 µM. 4.5% of 410,000 active. AID 1259415, 2018; in the data active = activity change below about -60%; inconclusive = no clear call, values can overlap the other calls; inactive = above about -39%
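Cell-based, HFFs, 1000 cells/well, 16 h 37C; cpds in DMSO + HCMV-luc, MOI 1 PFU/cell; 72 h 37C; OneGlo luminescence after 5 min RT; norm. to buffer vs Salinomycin 10uM.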
Of the large screens only hits and unclear results are named; the others gave an inactive call. Most compounds without a hit are left out; they make up all but 20% or so of the library. Unless noted, calls come from the whole dose curve; as a rule, active = well fitted inhibition curve with a large enough effect; inconclusive = small, poorly fitted or top-dose-only effect, or another doubt; inactive = no such curve, though single readings can be large or run the other way.

Cc1ccc(NC(=O)Cn2nnc(C(=O)NCCc3ccccc3)c2N)cc1	none (no result: Pf growth 48h, Cycloheximide cs, Pf growth 96h, Shiga inhibitor)
CCOc1ccc(N2C(=O)C(Cl)=C(Nc3ccccc3O)C2=O)cc1	Cycloheximide cs 37.3, Shiga inhibitor 96.6 (no result: Pf growth 48h)
CCC(=O)C1CCCN(C(=O)c2ccc3nc(-c4cccc(OC)c4)oc3c2)C1 (configuration not stated)	Cycloheximide cs 45.4, Pf growth 96h inconclusive, Shiga inhibitor 69.3
O=C(CSc1ccccn1)N/N=C/C=C/c1ccccc1	Pf growth 48h inconclusive, Cycloheximide cs 32.4, Shiga inhibitor 89.7
Cc1cc(NC(=O)c2ccccc2)cc(NC(=O)c2ccccc2)c1C	none (no result: Shiga inhibitor)
CCCCc1c(O)nc(SCC(=O)c2ccccc2)n(-c2ccccc2OC)c1=O	none
COc1ccc(OC)c(C2=Nn3c(nnc3-c3cc(OC)c(OC)c(OC)c3)SC2)c1	Pf growth 48h 6.6µM
CSc1nnc(-c2ccc(Br)s2)n1C	Cycloheximide cs 47, Shiga inhibitor 69
CCOc1cccc(N(C(=O)CCC(=O)Nc2cc(C)on2)C(C(=O)NC(C)(C)C)c2ccc(OC)cc2)c1 (configuration not stated)	Pf growth 48h 3.3µM, Pf growth 96h inconclusive
C[C@@]12CCC=C[C@H]1[C@H](c1ccc(C(F)(F)F)cc1)N(Cc1ccccc1)C2=O	Pf growth 48h inconclusive, Pf growth 96h 10µM
Cc1cc(NC(=O)CN2C(=O)C3CC=CCC3C2=O)no1 (configuration not stated)	none (no result: Pf growth 96h)
N#C/C(=C\c1cccs1)c1nc2ccccc2[nH]1	Pf growth 48h inconclusive, Cycloheximide cs 32, Shiga inhibitor 107
COc1ccc(CNC(=O)Nc2cccs2)cc1OC	Pf growth 96h inconclusive
COc1ccc(-c2cc(C(=O)NCc3ccco3)c3ccccc3n2)c(OC)c1	Pf growth 48h inconclusive
CCCn1c(SCC(=O)O)nc2ccccc21	none
C=CC[n+]1c(C)csc1Nc1cccc(Br)c1	none
CN(Cc1ccccc1)C(=O)N1CCOCC1	none
Cc1cc(C)c(Nc2nc3ccccc3n3c(C)nnc23)c(C)c1	none (no result: Pf growth 48h, Cycloheximide cs, Pf growth 96h, Shiga inhibitor)
Cc1sc(NC(=O)CSc2nnc(-c3ccccc3)o2)c(C#N)c1C	Cycloheximide cs 33, Shiga inhibitor 58
CCCNC(=O)COC(=O)c1[nH]c(C)c(C(=O)OCC)c1C	none (no result: Pf growth 48h)
O=C1CC(c2ccccc2)CN1C(=O)c1ccccc1 (configuration not stated)	Cycloheximide cs 16.0
CCc1cccc(C)c1NC(=O)CCCn1c(C)c2cnn(-c3ccccc3)c(=O)c2c1C	none (no result: Pf growth 48h, Cycloheximide cs, Pf growth 96h, Shiga inhibitor)
CCN(CC)c1ccc(/C=N/NC(=O)c2cccc(S(=O)(=O)Nc3ccccc3OC)c2)cc1	Pf growth 48h inconclusive
C[C@@H]1CCCCO[C@@H](CN(C)Cc2ccc3c(c2)OCO3)[C@@H](C)CN([C@H](C)CO)C(=O)c2cc(NS(=O)(=O)c3ccccc3)ccc2O1	HCMV inh -68.7 (no result: Pf growth 48h, Cycloheximide cs, Pf growth 96h, Shiga inhibitor)
O=C(CCn1cnc2ccccc2c1=O)Nc1cccc(Cl)c1Cl	none
Cc1ccc(CSc2nnc3[nH]c(=O)cc(C)n23)cc1	none (no result: Pf growth 48h, Cycloheximide cs, Pf growth 96h, Shiga inhibitor)
CCc1ccc(NC(=O)CO/N=C(\C)c2cc3ccccc3o2)cc1	none
O=C(NC(Cc1c[nH]c2ccccc12)C(=O)O)c1cccs1 (configuration not stated)	none
COc1cc(C(=O)NC(C)c2cnn(-c3ccccc3C)c2C)cc(OC)c1OC (configuration not stated)	Pf growth 48h inconclusive, Cycloheximide cs 15
COc1ccc(-c2csc(-c3ccccc3)n2)c(OC)c1	Cycloheximide cs 53, Shiga inhibitor 115
O=C(NN1C(=O)NC2(CCCCC2)C1=O)c1ccc(Cl)c(Cl)c1	none (no result: Cycloheximide cs, Shiga inhibitor)
N#C/C(=C\c1cn(-c2ccccc2)nc1-c1cc2ccccc2o1)c1nc2ccccc2[nH]1	Pf growth 48h 1µM, Cycloheximide cs 46, Pf growth 96h 0.66µM, Shiga inhibitor 121
Cc1ccccc1N=C1NC(=O)/C(=C/c2cccn2C)S1	Pf growth 48h inconclusive, Cycloheximide cs 13.3
Cc1ccc(NC(=O)c2ccccc2)cc1-n1cnnn1	Pf growth 48h inconclusive, Pf growth 96h inconclusive, HCMV inh -73
CCn1c(COc2ccccc2)nnc1SCC(=O)C(C)(C)C	Pf growth 48h 12µM, Pf growth 96h 9.3µM
CCN(CCCCN1C(=O)c2ccccc2C1=O)c1ccc2c(c1)C(=O)N(C)C2=O	none (no result: Pf growth 48h, Pf growth 96h)
COCc1cc(=O)[nH]c(SCC(=O)c2ccccc2)n1	Pf growth 48h 2.1µM
O=C(NCc1ccncc1)c1cc2ccccc2nc1Cl	HCMV inh -79
CCc1cc(=O)oc2c3c(cc(OCC(=O)Nc4cccnc4)c12)OC(C)(C)CC3	Pf growth 48h 2.1µM, Pf growth 96h 2.9µM
CC(=O)Nc1ccc(S(=O)(=O)NCCSCc2ccc(Cl)cc2Cl)cc1	Pf growth 96h inconclusive, HCMV inh -67.3
CC(NC(=O)CN(C)S(=O)(=O)c1cccc2nsnc12)c1ccccc1 (configuration not stated)	Pf growth 96h inconclusive
CCOC(=O)N1CCc2c(sc3ncn(C)c(=O)c23)C1	Pf growth 96h inconclusive
O=C(NCCN1CCOCC1)c1ccc2c(c1)N(Cc1c(F)cccc1Cl)C(=O)c1ccccc1S2	Pf growth 48h 13µM, Pf growth 96h 9.3µM
C=CCN1C(=O)C(=O)N(Cc2nc3ccccc3s2)C1=O	Cycloheximide cs 34, Shiga inhibitor 77
CC(=O)OC/C=C(\C)CCC=C(C)C	Pf growth 48h inconclusive (no result: Cycloheximide cs, Shiga inhibitor)
COc1ccc(-c2nnc(SCC(=O)NCC3CCCO3)n2C)cc1 (configuration not stated)	Pf growth 96h inconclusive
CN1/C(=N\O)c2cccc3cccc1c23	HCMV inh -60.4 (no result: Pf growth 96h)
O=C1C(=O)N(c2nccs2)C(c2ccccc2F)/C1=C(\O)c1ccc2c(c1)OCCO2 (configuration not stated)	Cycloheximide cs 32
COCCn1nnnc1C(c1cc2cc(OC)ccc2[nH]c1=O)N1CCC(Cc2ccccc2)CC1 (configuration not stated)	Pf growth 48h 11.7µM
CC1(C)C2CC=C(/C=N/NC(=O)c3ccccc3O)C1C2 (configuration not stated)	Shiga inhibitor 36
CC1CCCN(C(=O)C2CCN(S(=O)(=O)c3cccc4cccnc34)CC2)C1 (configuration not stated)	Pf growth 96h inconclusive (no result: Pf growth 48h)
C/C(=N\Nc1ncc(Cl)cc1Cl)c1ccccn1	Cycloheximide cs 43, Pf growth 96h inconclusive, Shiga inhibitor 119 (no result: HCMV inh)
Cc1cn2c(=O)cc(COC(=O)c3cccc(NC(=O)c4ccc(C(C)(C)C)cc4)c3)nc2s1	none (no result: Pf growth 48h, Cycloheximide cs, Pf growth 96h, Shiga inhibitor)
CSc1cccc(NC(=O)c2nnn(Cc3ccccc3)c2N)c1	Pf growth 48h 9.3µM
C=CCn1c(=O)c2ccccc2n2c(SCC(=O)NC(C)C)nnc12	none
